From PubChem
A selection: hits, their analogues and other compounds. The true share with any hit is near 4.7%.
TRHR agonist: TRH receptor (human) agonism | 360,000 compounds, 0.18% hits | activation, % at 2 µM | TRHR cells, calcium flux fluo-8, FDSS agonist mode | AID 493084 | P34981; also: 0% is about no effect
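Steps: seed TRHR cells overnight; add fluo-8 no-wash Ca dye, RT 30 min–1.5 h; record 10 s baseline; pin-transfer compounds; monitor fluorescence 1 cycle/s for the agonist window. Calcium increases flag candidate agonists.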
D1 antag: blocks dopamine activation of the human D1 receptor; AID 504652; P21728; 360,000 compounds, 3.2% hits; HEK293 TREx D1 cells, calcium flux, dopamine EC80; stronger effect = lower value; activity change, negative = inhibition, % at 10 µM; in the data active = activity change below about -30%; also: % is scaled to controls: 0 for no effect and ±100 for the full control effect
Target sequence (P21728 whole entry, looked up): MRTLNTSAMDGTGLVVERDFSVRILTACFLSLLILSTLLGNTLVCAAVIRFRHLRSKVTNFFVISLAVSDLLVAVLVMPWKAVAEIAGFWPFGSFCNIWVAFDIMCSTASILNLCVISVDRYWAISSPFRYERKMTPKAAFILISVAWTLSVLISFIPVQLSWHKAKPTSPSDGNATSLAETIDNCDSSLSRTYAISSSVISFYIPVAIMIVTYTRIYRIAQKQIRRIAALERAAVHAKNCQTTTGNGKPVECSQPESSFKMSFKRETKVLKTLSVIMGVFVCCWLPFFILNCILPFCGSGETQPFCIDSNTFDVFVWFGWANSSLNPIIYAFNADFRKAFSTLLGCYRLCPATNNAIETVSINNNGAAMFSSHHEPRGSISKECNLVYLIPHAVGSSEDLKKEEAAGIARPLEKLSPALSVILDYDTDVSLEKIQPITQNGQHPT
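Tetracycline-induced HEK293 T-REx cells with force-coupled D1 receptor were loaded with a no-wash calcium dye. Compound was added after a 10 s baseline and read kinetically for 180 s; EC80 dopamine was then added and calcium flux followed another 180 s.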
D1 ag: agonists of human D1 dopamine receptor | P21728 | HEK293 T-REx D1 cells, calcium flux, agonist mode | activation, % at 2 µM | 360,000 compounds, 1% hits; also: 0% is about no effect
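Tetracycline-induced HEK293 TREx D1 cells, force-coupled to calcium signalling, were dye-loaded with a no-wash calcium kit. Compound was pin-added after a 10 s baseline. Fluorescence was read kinetically at 1 cycle/s for 180 s, with calcium rises flagged as agonism.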
TRHR PAM: allosteric enhancers of human TRH receptor; P34981; TRHR cells, fluo-8 calcium fluorescence, EC20 TRH enhancement; enhancement, % at 2 µM; 360,000 compounds, 0.66% hits; AID 493056; in the data active = enhancement above about 30%; also: 0% is about no effect
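Enhancer read-out: after compound pinning and an initial kinetic agonist-mode read, an EC20 of TRH (10 nM final) was injected and fluo-8 calcium signal (Ex 480/Em 530) followed at 1 s/cycle for 100 cycles in TRHR-expressing cells.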
D1 PAM: potentiators of human D1 dopamine receptor. P21728. HEK293 TREx D1 cells, calcium flux, dopamine EC20 potentiation. potentiation, % at 10 µM. 360,000 compounds, 0.036% hits. AID 504651; in the data active = potentiation above about 30%; also: 0% is about no effect
An asterisk follows results filed as active; . = no result given; ! = not active in a repeat. Rule as the data show it, unless noted: active = activation above about 30%; inactive = the rest.

SMILES	TRHR agonist	D1 antag	D1 ag	TRHR PAM	D1 PAM
CC1=C(C(=O)Nc2ccc(C)cc2Cl)C2(CCCCC2)OC1=O	0	14	8	7	-3
COc1ccc(CCNC(=O)c2ccc(OCC(=O)N3CCOCC3)c(OC)c2)cc1OC	0	-42*	3	4	1
OCCCCNCc1ccc(OCc2ccc(Cl)cc2)cc1	1	-51*	26	9	-5
O=C(Cn1ncc2c3ccccc3n(Cc3cccc(Cl)c3)c2c1=O)NCc1cccs1	3	-11	14	0	-3
COc1cccc(CN(Cc2ccco2)C(c2ccc(F)cc2)c2nnnn2C(C)(C)C)c1 (stereo not drawn)	-1	-34*	23	-4	-13
Cc1cc(C)c2c(n1)nn1c(C)c(CCC(=O)NCc3ccc(Cl)cc3)c(C)nc21	-1	-5	0	4	-2
N#Cc1nc(-c2ccc(OCc3ccccc3)cc2)oc1NCc1ccco1	0	4	1	1	-4
CCN(CC)CCCNC(=O)Cn1cc2c(n1)CCC(C)C2 (stereo not drawn)	0	-41*	1	-1	-4
COc1ccccc1N1CCN(CCCNC(=O)Nc2ccccc2C)CC1	0	-42*	2	-12	-8
COC(=O)c1cc2occc2n1CC(=O)Nc1cccc(SC)c1	0	-18	4	4	2
Cc1ccc(C)c(OCC(=O)OCC(=O)Nc2c(C)nn(-c3ccccc3)c2C)c1	0	-2	6	-6	-4
CC(=O)c1ccc(N2CCN(C(=O)Nc3ccc(C)cc3)CC2)cc1	-1	-40*!	7	8	-2
Cc1cccc(CNC(=O)C2CCC(=O)N(C3CCCC3)C2)c1 (stereo not drawn)	0	-45*	1	0	-1
O=C(CSc1nc2ccccc2n1CC(=O)N1CCOCC1)N1CCCC1	-1	-32*	-1	2	0
Nc1cc2c3c(cccc3c1)C(=O)N(CCN1CCCC1)C2=O	12	-5	56*	5	0
O=C(Nc1ccc(F)cc1)c1ccccc1Oc1ccc(C(F)(F)F)cc1[N+](=O)[O-]	1	-17	3	4	-5
CCOc1ccc(CCNC(=O)c2ccc3c(c2)c(C)c(C)n3C)cc1	0	8	1	1	1
Cc1cc(Cl)c(OCCCNCc2ccccc2)c(Br)c1	7	29	32*	4	3
CCOC(=O)c1sc2ccccc2c1NC(=O)c1coc2ccccc2c1=O	0	-6	1	37*	1
CC(=O)Nc1ccc(NC(=O)c2ccc([N+](=O)[O-])cc2Cl)cc1	1	15	4	-3	5
CCOC(=O)C1(Cc2cccc(OC)c2)CCN(CC(O)CO)CC1 (stereo not drawn)	-1	-44*	1	-3	-6
COc1cc(OC)cc(OC(=O)c2cccc(S(=O)(=O)N3CCN(C)CC3)c2)c1	0	-10	5	-2	-5
Cc1cc2[nH]c(=O)c(=O)[nH]c2cc1S(=O)(=O)Nc1cccc(C(F)(F)F)c1	1	-7	2	-6	3
Cc1c(Cl)ccc2sc(N3CCN(C(=O)CS(=O)(=O)c4ccccc4)CC3)nc12	0	.	49*	1	-4
O=c1[nH]c(CSc2nc3ccccc3[nH]2)nc2c1cnn2-c1ccccc1	0	-37*	16	1	-6
SMILES	TRHR agonist	D1 antag	D1 ag	TRHR PAM	D1 PAM
CCOc1ccc(S(=O)(=O)Nc2cccc(C(=O)N(C)Cc3cccc(OC)c3OC)c2)cc1	-1	-32*	7	2	-6
COc1ccc(OC)c(CNc2ccc3c(c2)CCC3)c1	0	6	6	35*	0
Cc1cccc(N2C(=O)CSC23CCCCC3)c1	0	-34*	2	1	-8
COc1cccc(C(=O)NC(C)c2ccc(Br)cc2)c1 (stereo not drawn)	0	2	8	-3	-2
Cc1ccc(CNc2nc3c(S(=O)(=O)c4ccccc4)nnn3c3ccsc23)cc1	1	7	3	-1	0
Cc1ccccc1C(=O)Nc1ccccc1OCc1cc(=O)n2ccccc2n1	0	17	-1	-1	-1
